Screening data from PubChem.
DUSP1 inh: blocks human MKP-1 phosphatase activity; hit rate 0.15% among 65,000; inhibition, %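 (compounds tested at a single concentration somewhere between 10 and 100 µM)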; AID 374; recombinant MKP-1, OMFP hydrolysis fluorescence;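 active = inhibition above about 50%, limit read from the data; inconclusive = inhibition over screen mean plus 3 SD, below that limit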
Target sequence (P28562 whole entry, looked up): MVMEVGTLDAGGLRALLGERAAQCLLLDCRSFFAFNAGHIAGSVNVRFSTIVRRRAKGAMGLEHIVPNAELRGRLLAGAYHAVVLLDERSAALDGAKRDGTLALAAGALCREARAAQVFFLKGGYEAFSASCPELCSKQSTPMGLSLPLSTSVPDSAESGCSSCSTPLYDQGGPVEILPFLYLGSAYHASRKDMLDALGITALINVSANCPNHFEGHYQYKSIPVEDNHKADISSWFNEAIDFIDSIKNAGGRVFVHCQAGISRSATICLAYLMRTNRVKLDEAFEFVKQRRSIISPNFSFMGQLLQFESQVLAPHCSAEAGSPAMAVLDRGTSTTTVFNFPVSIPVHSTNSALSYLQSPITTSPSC
Autofluor 339: intrinsic fluorescence of library compounds, ex339/em460 – biochemical, MLSMR library, data from DPM-DC assay, artefact control, profiling panel; hit rate 5.5% among 65,000; fluorescence fold increase at 10 µM; AID 709; compound autofluorescence, ex339/em460 nm, NADH buffer; active compounds read high; 1 = no-compound wells, NADH background;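 active = at 10 µM, mean starting fluorescence two-fold or more over control wells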;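 also: signal is the first read of a kinetic run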
Cdc25B inh: human M-phase inducer phosphatase 2 inhibition | recombinant Cdc25B, OMFP fluorescence Ex485/Em525 | inhibition, %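 (compounds tested at 10 µM final in the well)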 | hit rate 0.1% among 65,000; in the data active = inhibition above about 50%
Abs 340nm: compounds absorbing at 340 nm | 65,000 tested, under 10 active | fold change at 10 µM | AID 708 | compound absorbance at 340 nm, fold over control;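 active = at 10 µM dose, initial 340 nm absorbance at least 2 fold that of control wells; inactive = change under 2 fold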;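 also: initial absorbance extrapolated from kinetic A340 decline of NADH oxidation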
Hsp90 inh: displaces geldanamycin probe from tumor Hsp90; P07900; NCI-N417 lysate Hsp90, Cy3B-geldanamycin FP displacement; inhibition, % at 30 µM; hit rate 0.35% among 64,000;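 active = inhibition above 50%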
NADH coupling: inhibition of NAD/NADH coupling enzymes, library profiling; coupled PK/LDH NADH assays, four targets; AID 774; hit rate 0.02% among 65,000; IC50, µM (series often up to 10 µM);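 active = single-dose screening hits from any of four coupled enzyme assays that gave an IC50 when retested across doses; inconclusive = no clear call, values can overlap the other calls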;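 also: the DPM-DC format reads NADH fluorescence rather than 340 nm absorbance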
Numbers stand for hits; i = inactive; ? = inconclusive; nt = no result shown. Hits are enriched below; roughly 5.7% of the tested compounds scored in any of these assays.

SMILES	DUSP1 inh	Autofluor 339	Cdc25B inh	Abs 340nm	Hsp90 inh	NADH coupling
COc1ccc2[nH]c(=O)c(CNC3CCCCC3)cc2c1	i	2.7	i	i	i	i
COc1ccc(-c2[nH]nc3oc(=O)cc(C)c23)cc1	i	2.2	i	i	i	i
Cc1ccc(S(=O)(=O)c2c(N)n(Cc3ccco3)c3nc4ccccc4nc23)cc1	i	2.2	i	i	nt	i
O=C(O)CCCC(=O)N1CCN(C(c2ccccc2)c2ccccc2)CC1	i	i	i	i	i	i
Cc1ccc(NC(=O)C2CCN(S(=O)(=O)c3c(C)n[nH]c3C)CC2)nc1	i	i	i	i	i	i
Cc1ccc(NC(=O)Cn2cnc3c(=O)n(C)c(=O)n(C)c32)c(C)c1	i	i	i	i	i	i
COc1ccccc1N(CCC#N)C(=O)CSc1nc(-c2ccccc2)cn1N	i	i	i	i	i	i
N[C@@H](CCCC(=O)O)C(=O)O	nt	nt	nt	nt	i	nt
CSc1nc(-c2ccccc2O)nc(-c2ccccc2O)n1	i	i	i	i	i	i
O=C(O)CSc1cccc2cccnc12	i	2.2	i	i	i	i
N#CCCN1CCN(S(=O)(=O)c2ccc(S(=O)(=O)NC3CCCC3)cc2)CC1	i	i	i	i	i	i
CCCCNC(=O)c1cc2c(=O)n3cccc(C)c3nc2n1C	i	2.14	i	i	i	i
COc1ccc(CNc2oc(-c3cccc4ccccc34)nc2C#N)cc1	i	3	i	i	i	i
Cc1ccc(C)c(-c2nc3cc(N)ccc3o2)c1	i	2.3	i	i	i	i
N#Cc1cc2cc3c(cc2nc1N1CCCCC1)OCCO3	i	3	i	i	i	i
Cc1cc(C)c(C#N)c(SCC(=O)Nc2nnc(-c3ccccc3)s2)n1	i	2.1	i	i	i	i
C=CCn1c(COc2cccc3cccnc23)nnc1SCC(=O)O	i	i	i	i	i	i
CCOC(=O)c1oc2c(C)c(O)ccc2c(=O)c1-c1nncn1-c1ccccc1	i	i	i	i	i	i
Cc1cc(C)c(C#N)c(SCC(=O)CC(=O)OC(C)C)n1	i	3	i	i	i	i
CS(=O)(=O)N(CC(=O)NCc1ccc2c(c1)OCO2)Cc1ccc(Cl)cc1	i	i	i	i	i	i
CC(C)OC(=O)c1c(NC(=O)c2cccs2)sc2c1CCCC2	i	2.2	i	i	i	i
CC1CCc2cc(F)cc3c(=O)c(C(=O)O)cn1c23 (configuration not stated)	i	i	i	i	i	i
CCn1c(=O)c(C2=NS(=O)(=O)c3ccccc3N2)c(O)c2ccccc21	i	2.5	i	i	i	i
Cc1ccc2nc3c(cc(C#N)c(=O)n3CC3CCCO3)c(=O)n2c1 (configuration not stated)	i	3.8	i	i	i	i
Cc1ccc2nc3c(cc(C#N)c(=O)n3CCN3CCOCC3)c(=O)n2c1	i	3	i	i	i	i
SMILES	DUSP1 inh	Autofluor 339	Cdc25B inh	Abs 340nm	Hsp90 inh	NADH coupling
COc1ccc(-c2nn(C)c3sc(C(=O)NCc4ccco4)cc23)cc1OC	i	3.1	i	i	i	i
CCOC(=O)N1CCC(Nc2nc3ccccc3n3nnnc23)CC1	i	4	i	i	i	i
COC(=O)c1cc2nc(-c3ccccc3)cc(C)n2n1	i	3.6	i	i	i	i
N#CC1(c2nc3ccccc3[nH]2)CC1c1ccc2c(c1)OCO2 (configuration not stated)	i	i	i	i	i	i
N#Cc1nc(-c2cccs2)oc1NCCN1CCOCC1	i	2.4	i	i	i	i
CC(C)OC(=O)CSc1nc2ccccc2s1	i	i	i	i	93	i
O=C(NCCCN1CCOCC1)c1cc(-c2cccs2)on1	i	i	i	i	i	i
CCSc1nc2c(cnn2-c2ccc(C)c(C)c2)c(=O)[nH]1	i	i	i	i	i	i
CC(=O)Nc1cccc(-c2nc3ccc(NC(C)=O)cc3[nH]2)c1	i	4.9	i	i	i	i
Nc1c(C(=O)NCCN2CCOCC2)c2nc3ccccc3nc2n1CCc1ccccc1F	?	3.9	i	i	i	i
CC(C)OC(=O)CCC1(C(=O)O)CCC(=O)NC1 (configuration not stated)	i	i	i	i	i	i
O=C(NCc1ccco1)c1nc2nc(-c3cccs3)cc(C(F)(F)F)n2n1	i	3.8	i	i	i	i
Cc1cccn2c(=O)c3cc(C(=O)N4CCN(c5ccccc5)CC4)n(C)c3nc12	i	4.95	i	i	i	i
O=c1c2cc(N3CCOCC3)ccc2[nH]c(=S)n1Cc1ccco1	81	3.5	i	i	i	i
COC(=O)c1sccc1NC(=O)c1ccc2c(c1)OCO2	i	i	i	i	nt	i
COc1cccc(Cn2c(=S)[nH]c3ccc(N4CCOCC4)cc3c2=O)c1	i	3.7	i	i	i	i
NC(=O)c1c(NC(=O)c2cc3ccccc3o2)sc2c1CCC2	i	2.1	i	i	i	i
O=C1NCCCC2c3cc(O)c4ccccc4c3OC12N1CCCCC1 (configuration not stated)	i	i	i	i	94.8	i
CCOc1cc(-c2cc(-c3ccc(N)cc3)nc(N)c2C#N)ccc1O	i	3.6	i	i	i	i
NC(=O)c1ccccc1NS(=O)(=O)Cc1ccccc1	i	2.15	i	i	i	i
O=C(NCc1ccccc1Cl)c1cnn2cccnc12	i	2.2	i	i	i	i
O=C(Nc1ccc2c(c1)C(=O)N(C1CCCCC1)C2=O)C1CCCO1 (configuration not stated)	i	2.5	i	i	i	i
O=c1cc(Cn2ccnc2)c2cc3c(cc2o1)CCC3	i	2.2	i	i	i	i
Cc1ccc(S(=O)(=O)Nc2nonc2C)cc1	i	i	i	i	i	i
C=CCNC(=O)c1c(N)n(-c2cccc(S(N)(=O)=O)c2)c2nc3ccccc3nc12	i	2.1	i	i	i	i
SMILES	DUSP1 inh	Autofluor 339	Cdc25B inh	Abs 340nm	Hsp90 inh	NADH coupling
Cc1cccn2c(=O)c3cc(C(=O)NCCCn4ccnc4)n(C)c3nc12	i	4.97	i	i	i	i
O=C(Nc1sc2c(c1C(=O)O)CCCC2)c1cccs1	i	i	i	i	i	i
Cc1onc(-c2c(F)cccc2Cl)c1C(=O)Nc1cccc2nsnc12	i	3	i	i	i	i
CC1CCCN(CCCNC(=O)c2coc3nc4ccccc4nc23)C1 (configuration not stated)	i	4.9	i	i	i	i
Cc1cc(N)n2nc(-c3ccccc3)cc2n1	i	i	i	i	i	i
Cc1cc(C(=O)Nc2sc3c(c2C#N)CCC(C)C3)cs1 (configuration not stated)	i	2	i	i	i	i
O=c1cc(O)c2c(=O)n3c4c(cccc4c2o1)CCC3	i	i	i	i	i	i
COc1cc(NC(=O)c2ccc3c(c2)OCO3)c2ncccc2c1	i	3	i	i	i	i
